The values that follow come from PubChem BioAssay (Tox21).

Results filed as inconclusive are left out. A number with no mark means an inactive call. The source made the active and inactive calls. The call rests on the fitted dose curve.
On the % scale 0 is the no-effect control and ±100 the full control effect.

The test is described as follows: qHTS assay to identify small molecule antagonists of the estrogen receptor alpha (ER-alpha) signaling pathway - cell viability counter screen (AID 743074).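 Further: HEK293 cells carrying ER-alpha-UAS-bla reporter stimulated with 17beta-estradiol; nearly all actives have a fitted effect of over 45% in size.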 The note with it: ERalpha-bla HEK293 viability, CellTiter-Glo luminescence, 18 h; series mostly up to 69.4 µM; activity, negative = cytotoxicity: at the top concentration. Background: qHTS replaces the single test concentration by a dilution series.
Consider `CC(C)=CCC/C(C)=C/CC/C(C)=C/CO`, for which the “activity, negative = cytotoxicity” value is -15.6%.
The same measure, in the same setting: under `O=C(Cl)c1cc(C(=O)Cl)cc(C(=O)Cl)c1` stands -16.9%; under `O=C1CCCCCCCCCCCC(=O)OCCO1`, 3.02%.
With `CN(Cc1ccc(C(C)(C)C)cc1)Cc1cccc2ccccc12`, the Potency entry was “inactive”.
With `Cc1cccc(C)c1NC(=O)CN(CC(=O)O)CC(=O)O`, the “activity, negative = cytotoxicity” value was -13.8%.
Same read-out and setting: under `O=[N+]([O-])c1cccc(S(=O)(=O)O)c1` stands -16.7% [at 79.1 µM].
On the same count and under the same terms, under `CCCCCCCC/C=C\CCCCCCCC(=O)OCC` stands 8.77%.
Regarding `OC(C#CCN1CCCC1)(c1ccccc1)c1ccccc1`, the “activity, negative = cytotoxicity” value is 14.9%.
Regarding `CCCCCCCCCCCCCCCCOS(=O)(=O)O`, the “activity, negative = cytotoxicity” value is 11%.
Turning to `O=S(c1cc(Cl)cc(Cl)c1O)c1cc(Cl)cc(Cl)c1O`, the “activity, negative = cytotoxicity” value is -25.1%.
As to `CC(C)C[C@H]1C(=O)N2CCC[C@H]2[C@]2(O)O[C@](NC(=O)[C@@H]3C=C4c5cccc6[nH]c(Br)c(c56)C[C@H]4N(C)C3)(C(C)C)C(=O)N12`, the Potency entry was “inactive”.
Consider `Cc1oc(-c2ccccc2)nc1CCOc1cccc2c1ccn2CCC(=O)O`, for which the “activity, negative = cytotoxicity” value was 6.59%.
On the same count and under the same terms, under `C1CCCNCCC1` stands -1.96%; under `CCCCCCCCCCCCCCCCCCOS(=O)(=O)O`, -14.6%; under `Nc1ccc(N)c2c1C(=O)c1ccccc1C2=O`, -18.4%.
As for `COc1cc2nc(N3CCN(C(=O)C4COc5ccccc5O4)CC3)nc(N)c2cc1OC` (configuration not stated), the “activity, negative = cytotoxicity” value is 15.1%.
As for `OC(CN1CCC(Cc2ccc(F)cc2)CC1)c1ccc(Cl)cc1` (configuration not stated), the “activity, negative = cytotoxicity” value is -27.2%.
Still for that read-out and setting: under `Nc1ncn([C@H]2C[C@H](O)[C@@H](CO)O2)c(=O)n1` stands 4.58%.
As to `CCC(C)(C)CC`, the “activity, negative = cytotoxicity” value is 1.28% [at 79.1 µM].
The same measure, in the same setting: under `COc1cc(Cl)ccc1Oc1ccc(Cl)cc1Cl` stands 30%.
Still for that read-out and setting: under `COc1ccc(-c2nc3ccc(C4=NNC(=O)CC4C)cc3[nH]2)cc1` (configuration not stated) stands -12.7%; under `COc1cc2c(cc1OC)C(C(C(=O)N(CCc1ccc(OC)c(OC)c1OC)CCc1ccc(OC)c(OC)c1OC)c1ccccc1)=NCC2` (configuration not stated), -8.81%.
Same read-out and setting: under `C[N+]1(CC2COC(c3ccccc3)(C3CCCCC3)O2)CCCCC1` (configuration not stated) stands -19.4%; under `O=C(CS)Nc1ccccc1`, -11.7%.
Consider `C=C1C(=C/C=C2\CCC[C@]3(C)[C@@H]([C@H](C)/C=C/[C@@H](O)C4CC4)CC[C@@H]23)C[C@@H](O)C[C@@H]1O`, for which the “activity, negative = cytotoxicity” value is -22.4%.
With `CC[N+](C)(CC)CCOC(=O)C(O)(c1ccccc1)C1CCCCC1` (configuration not stated), the “activity, negative = cytotoxicity” value is -9.89%.
In the case of `CCOC(=O)NCCOc1ccc(Oc2ccccc2)cc1`, the “activity, negative = cytotoxicity” value was -9.28%.
Still for that read-out and setting: under `CCCCC1=NC2(CCCC2)C(=O)N1Cc1ccc(-c2ccccc2-c2nn[nH]n2)cc1` stands -6.79%; under `CC(C)OC(=O)C(C)N(C(=O)c1ccccc1)c1ccc(F)c(Cl)c1` (configuration not stated), 2.14%; under `Clc1ccc(Cn2c(CN3CCCC3)nc3ccccc32)cc1`, -18.3% [at 32.6 µM].
On to `O=C(O)c1ccc(-n2nc(-c3ccccc3O)nc2-c2ccccc2O)cc1`, for which the “activity, negative = cytotoxicity” value is -16.9%.
With `Cc1cccc(Nc2ccccc2)c1`, the “activity, negative = cytotoxicity” value is 13.5%.
